Among the data in PubChem BioAssay AID1117267 (The Scripps Research Institute Molecular Screening Center, 2014) are activation values, retold here.

Screen size: about 92,000 compounds; about 1,200 (1.3%) were called active. The list comes from a sample in which actives are over-represented; it also holds similar structures and randomly drawn compounds. Values without a mark were called inactive.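 The calls were made as follows: active = activation above the mean of all tested compounds plus 3 SD (cut at about 9.5% in these data); inactive = the rest.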

This experiment is described as follows: compounds raising TTR promoter-driven luciferase – cell-based, luminescence, SH-SY5Y, TTR promoter Gaussia luciferase, primary screen (AID 1117267).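 Also: cells exposed to compounds for one day before reading; 0% = median of all test compound wells on the plate.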 The settings on record: at 16.7 µM, stronger effect = higher value, 100% = recombinant luciferase protein wells.
Take `O=c1c2c3c(sc2n(CCN2CCCC2)c(=O)n1Cc1ccccc1)CCCCC3`: the activation was 1.57%.

As for `Cc1nc2c(-c3ccc(F)cc3)c(C)nn2c(C)c1CCC(=O)N1CCN(c2ccccn2)CC1`, the activation was 1.67%.

Take `O=C(CN1CCCCC1)Nc1ccccc1C(=O)NC1CC1`: the activation is 2.49%.

Regarding `Cc1ccc(NC(=S)NCc2ccccc2Cl)c(C)c1`, the activation is 0.72%.

Turning to `c1ccc(-c2c[nH]c(-c3ccccc3)c2)cc1`, the activation is -1.9%.

Regarding `CCOC(=O)c1cc(C(=O)Nc2ccc(S(=O)(=O)Nc3ccc(OC)cc3)cc2)nn1C`, the activation was -1.23%.

For the compound `O=C(c1cccc(S(=O)(=O)N2CCCCCC2)c1)N1CCN(Cc2ccccc2)CC1`, the activation was -0.07%.

As for `COc1cccc(/C=C2\SC(=N)N(c3ccc(F)cc3)C2=O)c1`, the activation is 3.96%.

Consider `Cc1nn(C)cc1S(=O)(=O)N1CCN(c2ccc(F)cc2)CC1`, for which the activation is 5.22%.

As for `O=S(=O)(NCc1ccccc1Br)c1ccccc1Br`, the activation was 14% (active).

As to `O=C(NC1CCCC1)C1c2ccccc2OCC(=O)N1CC(F)(F)F` (stereo not drawn), the activation was -1.49%.

Take `COc1ccc(N2c3ccccc3CN(Cc3ccccc3)[C@@H](C)[C@H]2Cc2ccc(-c3ccccc3)cc2)cc1`: the activation was -1.66%.

Take `COC(=O)[C@]12C[C@H](CC(=O)NCc3cccc4ccccc34)C(=O)N(CCc3ccc(OC)c(OC)c3)C1=C[C@H](C1CCCC1)O[C@@H]2C`: the activation was -1.86%.

On to `Cn1cc(CN2CCCC(CO)C2)c(-c2ccc(Oc3ccccc3)cc2)n1` (stereo not drawn), for which the activation was 11.1% (active).

In the case of `CCN(CC)S(=O)(=O)c1ccc(C(=O)N2CCN(C3=NS(=O)(=O)c4ccccc43)CC2)cc1`, the activation is -0.96%.

With `OC(c1ccc(F)cc1)c1ncc(-c2cccc(C(F)(F)F)c2)[nH]1` (stereo not drawn), the activation was 1.67%.

On to `COc1ccc(-c2nn(-c3ccccc3)cc2/C=C\C(=O)N2CCOCC2)cc1[N+](=O)[O-]`, for which the activation was -1.35%.

On to `COc1ccc(-c2cc(C(=O)N/N=C/c3cccnc3)c3ccccc3n2)c(OC)c1`, for which the activation was -1.67%.

On to `O=C(O)Cn1c(Cc2ccccc2)nc2ccccc21`, for which the activation is 20.6% (active).

Regarding `C=CCOc1ccc(/C=C2\SC(=S)N(CCC(=O)O)C2=O)cc1`, the activation is 0.39%.

Regarding `O=C(NCc1cccc(C(F)(F)F)c1)c1cccc(S(=O)(=O)N2CCN(Cc3ccccc3)CC2)c1`, the activation is -1.01%.

As to `COc1cccc(OC)c1C(=O)OCC(=O)/C(C#N)=C(\C)N`, the activation is -0.74%.

`Cc1ccc(NC(=O)CN(C)Cc2ccc(F)cc2)c([N+](=O)[O-])c1`: the activation is 2.25%.

For the compound `CCCNC(=O)c1onc(CSc2ccc(F)cc2)c1C(=O)NC(C)C`, the activation was -2.47%.

For `CCOC(=O)c1c(-c2ccccc2)oc2ccc(OCC(N)=O)cc12`, the activation is 10% (active).

In the case of `Cc1nc(Nc2ccc3c(c2)OCCO3)c2nnn(Cc3ccccc3Cl)c2n1`, the activation was 11.8% (active).

On to `Cn1c2ccccc2c(=O)c2c(=O)n(Cc3ccco3)c(COc3ccccc3)nc21`, for which the activation is -1.02%.

Turning to `COCCn1c(SCC(=O)N2CCCCCC2)nc2c(c1=O)SCC2`, the activation was 0.25%.

As for `N#Cc1ccc(/C=C2\CCn3c2nc2cc(C(=O)O)ccc2c3=O)cc1`, the activation was -0.49%.

As to `CCCCN(CC)C(=O)C1CCCN(S(=O)(=O)c2cccc3nsnc23)C1` (stereo not drawn), the activation was -1.18%.

With `Cc1cccc(C(=O)OC(C)CN2CCCC2)c1` (stereo not drawn), the activation is 2.07%.

Take `Nc1nc(SCC(=O)Nc2ccc(Cl)cc2C(F)(F)F)n[nH]1`: the activation is 0.01%.

`O=c1ccn([C@@H]2O[C@H](CNS(=O)(=O)c3cc4ccccc4s3)[C@@H](O)[C@H]2O)c(=O)[nH]1`: the activation is -0.41%.

Consider `Cc1cc(C)c(C#N)c(SCc2ccccc2C(=O)O)n1`, for which the activation was 5.37%.

`Cn1nc(-c2ccccc2)c2cc([N+](=O)[O-])ccc21`: the activation was 2.37%.

Regarding `COc1ccc(Cn2ccc3ccc(-c4ccc5ccn(Cc6ccccc6C)c5c4)cc32)cc1`, the activation is 2.53%.

For `CCc1ccccc1NC(=O)Cc1cn(C)c2ccccc12`, the activation was 4%.

Regarding `Cn1c(=O)c2c(ncn2CC(=O)N2CCN(c3ccccc3)CC2)n(C)c1=O`, the activation is 3.74%.

As for `CCOC(=O)[C@H]1[C@H]2COc3ccc(OC)cc3[C@@H]2N2C(=O)c3ccc(F)cc3NC(=O)[C@@]12C`, the activation is 1.68%.

As to `CCCNC(=O)C(=O)Nc1cc2c3c(c1)CCC(=O)N3CCC2`, the activation is 0.51%.

For the compound `COc1ccc(-c2oc3ncn(Cc4ccco4)c(=N)c3c2-c2ccc(OC)cc2)cc1`, the activation was 11.8% (active).

Turning to `O=c1[nH]cccc1-c1nc2ccccc2n1Cc1ccc(Cl)cc1`, the activation was 1.33%.

On to `Cc1nc2nc(C)c(CCC(=O)N3CCN(c4ccccc4)CC3)c(C)n2n1`, for which the activation is 25.8% (active).

For `Clc1ccc(Nc2ncnc3c2nnn3Cc2ccccc2)cc1`, the activation was -0.95%.

As to `CCOC(=O)CCc1c(C)c2ccc(OCc3nn[nH]n3)c(C)c2oc1=O`, the activation is 3.81%.

Turning to `CCCCc1cc(=O)oc2cc(C)cc(OCc3nn[nH]n3)c12`, the activation is 23.1% (active).

With `OC(c1ccccc1)(c1ccccc1)C1CCN(CCCOc2ccccc2)CC1`, the activation is -2.2%.

Regarding `Cc1cccc(C)c1NC(=O)CN1C(=O)C(C)Oc2ccccc21` (stereo not drawn), the activation was 15.3% (active).

As to `Cc1cccc(C)c1NC(=O)CN1CCN(c2ccc(F)cc2)CC1`, the activation was 1.02%.

For `O=C(COC(=O)c1cc(S(=O)(=O)N2CCCCC2)ccc1Cl)NCc1ccco1`, the activation was 2.03%.

For the compound `CCOC(=O)c1c(-c2ccccc2)oc2ccc(OCC(=O)NN)cc12`, the activation is 3.27%.

In the case of `CCN([C@H](CO)C(C)C)S(=O)(=O)c1ccccc1Br`, the activation was 3.03%.

With `Cc1cc(C)c2nc3nc(C)cc(C)c3c(N)c2c1`, the activation is 13.6% (active).

`COC(=O)[C@]12C[C@H](CC(=O)NCc3cccs3)C(=O)N(CCc3ccc(OC)c(OC)c3)C1=C[C@H](C(C)C)O[C@@H]2C1CC1`: the activation is -0.36%.

In the case of `O=C(NNC(=O)c1ccc(-n2cncn2)c([N+](=O)[O-])c1)c1ccccc1`, the activation was -1.38%.

Turning to `O=C1CC(N2CCN(c3ccc(F)cc3)CC2)C(=O)N1c1ccccc1` (stereo not drawn), the activation was 0.86%.

For the compound `O=C(Nc1cc(Cl)cc(Cl)c1)OCCN1CCCC12CCC(c1ccccc1)CC2` (stereo not drawn), the activation was 1.93%.

Consider `C=C1C(C(C)C)N(C)C2=NC(c3ccccc3)CC(=O)N12` (stereo not drawn), for which the activation is 11.5% (active).
